Test results reported in PMC4336329 (PLoS ONE, 2015).
The whole screen tested about 310,000 compounds, of which about 14,000 (4.5%) showed an effect of 50% or more. Effects have a minus sign here. For the sample, strong results were picked, then their nearest neighbours and some compounds at random.

The molecules below were run against human ether-à-go-go-related gene (hERG) potassium channel (human, UniProt Q12809) (assay: primary screen, population patch clamp on CHO cells stably expressing hERG; higher = less effect of the substance).
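Further: peak tail current of the secondary pulse compared with the same well before compound.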

human ether-à-go-go-related gene (hERG) potassium channel, sequence (Q12809 whole entry, looked up): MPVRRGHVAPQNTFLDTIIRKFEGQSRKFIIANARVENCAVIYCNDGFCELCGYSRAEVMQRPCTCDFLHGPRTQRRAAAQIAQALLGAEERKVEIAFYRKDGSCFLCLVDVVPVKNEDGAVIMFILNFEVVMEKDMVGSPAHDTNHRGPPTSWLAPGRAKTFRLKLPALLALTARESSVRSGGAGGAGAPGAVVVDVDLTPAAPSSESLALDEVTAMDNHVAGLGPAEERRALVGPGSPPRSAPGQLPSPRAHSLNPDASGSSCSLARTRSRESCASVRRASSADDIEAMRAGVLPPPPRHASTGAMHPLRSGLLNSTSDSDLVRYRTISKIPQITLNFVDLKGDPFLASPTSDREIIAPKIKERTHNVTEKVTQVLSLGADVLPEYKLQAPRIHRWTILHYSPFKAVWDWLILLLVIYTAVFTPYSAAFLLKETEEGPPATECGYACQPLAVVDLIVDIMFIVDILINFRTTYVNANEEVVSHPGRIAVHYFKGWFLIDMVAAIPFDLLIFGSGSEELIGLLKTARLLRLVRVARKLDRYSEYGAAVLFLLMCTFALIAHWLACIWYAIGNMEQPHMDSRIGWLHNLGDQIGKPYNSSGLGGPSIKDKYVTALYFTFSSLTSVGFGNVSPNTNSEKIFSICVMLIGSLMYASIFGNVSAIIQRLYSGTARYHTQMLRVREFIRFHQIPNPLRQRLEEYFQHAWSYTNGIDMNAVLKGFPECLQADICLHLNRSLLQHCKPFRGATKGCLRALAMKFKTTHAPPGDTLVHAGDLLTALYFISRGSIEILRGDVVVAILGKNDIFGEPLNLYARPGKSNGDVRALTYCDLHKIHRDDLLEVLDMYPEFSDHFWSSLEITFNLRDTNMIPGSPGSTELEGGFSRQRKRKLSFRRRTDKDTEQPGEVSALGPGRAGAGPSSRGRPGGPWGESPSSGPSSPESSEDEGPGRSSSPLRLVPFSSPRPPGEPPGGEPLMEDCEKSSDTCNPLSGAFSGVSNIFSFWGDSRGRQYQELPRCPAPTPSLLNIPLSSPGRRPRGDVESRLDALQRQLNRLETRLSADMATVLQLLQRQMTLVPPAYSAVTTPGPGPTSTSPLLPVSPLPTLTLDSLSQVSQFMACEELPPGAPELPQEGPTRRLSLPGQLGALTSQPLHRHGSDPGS

Compound | hERG current change (%, negative = inhibition) at 10uM [%]
COc1ccccc1CN1CCN(Cc2nc(Cc3ccccc3)no2)CC1 | -36
Cl.OC(COc1ccccc1)CN1CCN(Cc2ccc3c(c2)OCO3)CC1 (stereo not shown) | -60.5
Cc1ccc(S(=O)(=O)N(C)c2c(C)ccc(S(N)(=O)=O)c2C)cc1 | -10.9
COc1cccc(NC(=O)c2cc3c(=O)n4ccccc4nc3n(CC(C)C)c2=N)c1 | -82
CCn1c(SCC(=O)C(C)(C)C)nnc1-c1cccnc1 | -0.363
CN(C)c1nc(N)c([N+](=O)[O-])c(NCc2ccccc2)n1 | 4.16
O=C(c1ccco1)N1CCN(c2ncnc3c(-c4ccccc4)nsc23)CC1 | -14.2
O=C(COC(=O)c1ccc([N+](=O)[O-])s1)Nc1ncc(C(F)(F)F)cc1Cl | -63
COc1cc(NC(=O)CN(C)S(=O)(=O)c2ccc(C)cc2)cc(OC)c1 | -19.9
O=C1CC(NS(=O)(=O)c2cc(F)ccc2F)CN1c1ccc2c(c1)OCCO2 (stereo not shown) | -4.13
COc1ccc(N2CCOCC2)c(NC(=O)c2cccnc2)c1 | 12.8
CCOC(=O)C1CCN(CCCSc2ccccc2)CC1.Cl | -62.4
Cc1ccc(C)c(C(=O)CCC(=O)Nc2cccnc2)c1 | 7.26
O=C(O)c1cnc(-c2ccccc2)nc1Sc1cccc(Cl)c1 | 26.7
CCCNC(=S)N1CCN(c2nc(C)nc3sc4c(c23)CCCC4)CC1 | -31.5
O=C(NCC1CCCO1)C(c1ccc(F)cc1)N(Cc1ccc(F)cc1)C(=O)Cn1nnc(-c2cccs2)n1 (stereo not shown) | -10.9
COc1cc(/C=N/NC(=O)c2ccoc2C)ccc1OCCN1CCCCC1 | -31.6
COc1ccc(N(C(C)C(=O)NCCSCc2cccc(Cl)c2)S(C)(=O)=O)cc1 (stereo not shown) | -13.3
Cc1ccc(CNC(=O)CCC2CCCN(C(=O)c3ccc4c(c3)OCO4)C2)o1 (stereo not shown) | -20.5
COc1cc(OC)cc(C(=O)N2CCN(C(=O)c3cccc(F)c3)CC2)c1 | -3.19
Cc1cc(C)cc(NC(=S)NCc2ccc(S(N)(=O)=O)cc2)c1 | 8.2
O=C(N/N=C/c1cccc([N+](=O)[O-])c1)C1CC(=O)N(c2ccc(Br)cc2)C1 (stereo not shown) | -46.6

Compound | hERG current change (%, negative = inhibition) at 10uM [%]
CC1(C)Cc2c(sc(NC(=O)c3ccc4ncsc4c3)c2C(N)=O)C(C)(C)N1 | -30.5
CCn1cc(C(=O)NCC2CCCO2)c2cc(OC)c(OC)cc2c1=O (stereo not shown) | 19.4
Cc1nnc(-c2ccc(Cl)cc2)nc1NCCN(C)C | -38.9
CCOC(=O)N1CCN(C(=O)C2CCN(S(=O)(=O)c3ccc(F)cc3)CC2)CC1 | -19.3
Cc1ccc(N2C(=O)C3C4C=CC(CC4)C3C2=O)cc1Br (stereo not shown) | 15.4
O=C(CN1CCN(S(=O)(=O)c2ccc(F)cc2)CC1)Nc1ccc(Cl)cn1 | -62.7
CCOc1ccc(Br)cc1S(=O)(=O)Nc1ccccc1N1CCOCC1 | -15.8
CCN(CC)CCCNC(=O)c1cc(-c2ccc(Cl)cc2)on1 | -63.4
COc1ccc(-c2nn(CCC#N)cc2C(=O)NCc2ccccc2)cc1OC | -42.3
CCOc1ccc2oc(=O)cc(CN3CCOCC3)c2c1 | -1.8
Cc1cccc(Nc2nc(N)nc(CSC(=S)N3CCOCC3)n2)c1 | -0.689
Clc1ccc(-c2[nH]ncc2N=Nc2ccccc2)cc1 | 15.3
Cc1cccc2c1N(CCOc1ccc(C(C)(C)C)cc1)C(=O)C2=O | -7.48
CS(=O)(=O)N(CC(=O)Nc1ccccc1-c1ccccc1)c1ccccc1 | -0.135
c1ccc(CCc2nn3c(-c4ccncc4)nnc3s2)cc1 | -53.9
Br.CN1C(c2ccc(F)cc2)=CS/C1=C(/C#N)c1nnc(N2CCOCC2)n1-c1ccccc1 | -23.8
C=CCOC(=O)C1=C(C)NC(SCC(=O)Nc2ccccc2)=C(C#N)C1c1ccco1 (stereo not shown) | -15.1
O=C(C1=C[C@H](c2ccc3c(c2)OCO3)C[C@H](OCCCCO)O1)N1CCN(Cc2ccccc2)CC1 | -62.8
CCOC(=O)COc1cccc2c(=O)n(CC(=O)N3CCN(C(=O)OCC)CC3)ccc12 | 7.65
Cc1cccc(C)c1NC(=O)CSc1nnc(Cn2nnc(-c3ccccc3)n2)n1-c1ccccc1 | -22.3
CCOC(=O)C1CCN(C(=O)c2ccc(OC3CCN(C(=O)CCOC)CC3)cc2)CC1 | 8.91
O=C(c1cc(=O)c2ccccc2o1)N1CCN(c2ccccc2F)CC1 | -15.3

Compound | hERG current change (%, negative = inhibition) at 10uM [%]
CCOC(=O)c1c(CN2CCCCC2)oc2ccc(O)cc12.Cl | -54.3
CN(C)CCCN(C(=O)c1ccc(S(=O)(=O)N2CCc3ccccc32)cc1)c1nc2ccc(F)cc2s1.Cl | -13.7
CCC(C)C(NC(=O)C1CCC(C)CC1)C(=O)NCCc1ccc(S(N)(=O)=O)cc1 (stereo not shown) | 4.32
O=C1CCCN1CCCNS(=O)(=O)c1cccc(F)c1 | 25.9
CCCCc1ccc(NC(=O)CC(C)C)cc1 | -6.78
O=C(Nc1ccc(Br)c(C(F)(F)F)c1)c1ccc(C(F)(F)F)cc1 | 11.8
CCOc1ccc(NC(=O)C2CCCN(c3nn4c(=O)cc(C)nc4s3)C2)cc1 (stereo not shown) | -7.14
O=C(NCCCn1ccnc1)c1ccc(N2CCCCC2)c([N+](=O)[O-])c1 | -71.7
COc1cc2c(cc1O)CC1c3c(cc(O)c(OC)c3-2)CCN1C (stereo not shown) | -59.2
COc1ccc(NC(=O)NC2(C(=O)N3CCN(C)CC3)CCCCC2)cc1 | 9.88
Cc1nc2c(ccc3nc(NC(=O)c4ccc(S(=O)(=O)N(C)C)cc4)sc32)s1 | 15.2
COCCNc1nc(CSc2ccccc2)nc2sc(C)c(C)c12 | -5.97
O=C(c1ccc(N2CCOCC2)c([N+](=O)[O-])c1)N1CCCC(C(F)(F)F)C1 (stereo not shown) | 2.23
COc1ccc(/C=C/C(=O)N2CCN(C)CC2)cc1OC | 6.7
CC(=O)c1ccc(N2CCN(S(=O)(=O)c3ccc4ccccc4c3)CC2)cc1 | 3.28
Cn1c(COc2ccc([N+](=O)[O-])cc2)nnc1SCC(N)=O | 1.54
NC(=O)c1ccsc1NC(=O)COC(=O)c1ccc(Cl)cc1 | -5.38
COc1cc(CN2CCC(Oc3cc(C(=O)NC4CC4)ccc3OC)CC2)cc(OC)c1 | -72.8
O=C(NCC12CC3CC(C1)CC(CNC(=O)N1CCCC1)(C3)C2)N1CCCC1 | -3.73
CSc1snnc1-c1ccccc1 | 25.6
Fc1ccc2nc3c(nc2c1)CCCC3 | 15.3
Cc1ccc2nc(C)c3c(c2c1)N(c1ccc(F)cc1)CC3 | -92.2

Compound | hERG current change (%, negative = inhibition) at 10uM [%]
c1ccc2c(N3CCCCC3)nc(N3CCCCC3)nc2c1 | -39.1
Cc1cc(NC(=O)c2cc(-c3ccc(Br)cc3)on2)no1 | 17.6
Cc1ccc2c(CN3CCN(Cc4ccccc4)CC3)cc(=O)oc2c1C | -55.3
CCOC(=O)c1cnc(Nc2nc3ccccc3o2)nc1CSc1nnc(C)s1 | -5.06
Cc1cc(Cl)ccc1NC(=O)CSc1nnc(-c2ccncc2)n1Cc1ccco1 | -52.8
O=C(O)C(=O)O.O=[N+]([O-])c1ccccc1CN1CCN(Cc2c[nH]c3ccccc23)CC1 | -24.2
O=C(Nc1ccc(F)cc1)C(c1ccccc1)N1CCN(CC(=O)N2CCCC2)CC1 (stereo not shown) | -65.3
O=C(c1ccc2c(c1)OCCO2)N1CCN(c2ncc(C(F)(F)F)cc2Cl)CC1 | -41.3
CCOC(=O)N1CCC(n2c(SCC(=O)NCCc3ccc(S(N)(=O)=O)cc3)nc3ccccc3c2=O)CC1 | 21
O=c1c2cc(NC(=S)N3CCCCCC3)ccc2nc2n1CCCCC2 | -43.9
O=C(N/N=C\c1ccc(Br)cc1)c1ccc(Cn2cccn2)o1 | -34.1
Cc1ccc(NC(=S)NC2CCCC2)cc1 | 4.64
O=C(CN(C1CCCCC1)S(=O)(=O)c1ccc(Cl)cc1)NCc1ccncc1 | -69.8
O=[N+]([O-])c1cc(C(F)(F)F)cc([N+](=O)[O-])c1NCCN1CCNCC1 | 4.88
CCCNC(=O)c1onc(CS(=O)(=O)c2cccc(OC)c2)c1C(=O)NCCC | -12.5
CCCN(C(=O)C(C)Oc1cccc(Cl)c1)c1c(N)n(Cc2ccccc2)c(=O)[nH]c1=O (stereo not shown) | 1.41
Cc1c(N=Cc2ccc(-c3ccc(Cl)cc3)o2)c(=O)n(-c2ccccc2)n1C | -15.3
C=CCNC(=O)C1(c2ccccc2)CC1(Cl)Cl (stereo not shown) | -5.1
Cc1cc(C(=O)Nc2ccccn2)cs1 | 3.35
